Assay outcomes: PubChem, National Center for Advancing Translational Sciences (NCATS)
Most compounds without a hit are left out; they make up all but 19% or so of the library.
HT1080 IDH1KD tx – kills HT-1080 cells with IDH1 knockdown. 360,000 tested, 2% active. Potency, µM (top dose mostly 46.1 µM), for inactives: at the highest dose activity, negative = toxicity, most hits filed as cytotoxic. AID 686971. HT-1080 IDH1 knockdown viability, ATP luminescence, 48 h;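 also: potency is read from the fitted curve at half-maximal effect; 0% = DMSO wells and -100% = cell-free medium wells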
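IDH1KD HT-1080 cells, 750/well, RPMI + 5% FBS; compound pinned after 2 h settling; 48 h, 37 °C; CellTiter-Glo luminescence; % activity normalised to DMSO and no-cell wells; curves fitted, classed by r2 and efficacy.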
HT1080NT lethal – kills 2HG-producing HT-1080-NT fibrosarcoma cells | HT-1080-NT fibrosarcoma viability, CellTiter-Glo ATP luminescence, 48 h | Potency, µM (highest dose often 46.1 µM), without a hit: top-dose activity, negative = less viability, hits mostly cytotoxic | 360,000 tested, 1.6% active | AID 686970;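 also: NT is the 2HG producing partner of a matched IDH1 knockdown line; potency is read from the fitted curve at half-maximal effect; 0% = DMSO-treated cells and -100% = media-only wells without cells; nearly all actives have a fitted effect of over 55% in size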
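Viability of the 2HG-overproducing fibrosarcoma line after 48 hours of compound exposure at 37 degrees C was determined by luminescence with CellTiter-Glo, and concentration-effect curves were then fitted and categorized.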
IL-1B inflam inh – blocks inflammasome-driven IL-1 beta release | THP-1 LPS/ATP IL-1B secretion, AlphaLISA, 16 h; stronger effect = lower value | activity change, % at 57.5 µM | 360,000 tested, 4.7% active; in the data active = activity change below about -50%; inconclusive = mostly about -30% to -49%
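THP-1 cells pretreated 1 hr with compounds (up to 57.5 uM final), then stimulated with LPS (250 ng/mL final) plus ATP (1.25 mM final); secreted IL-1B measured by AlphaLISA after 16 hr, decreased signal indicating inhibition.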
TDP1 cell CPT – growth inhibition of DT40 Tdp1-/-;hTDP1 cells with camptothecin (screen for TDP1 inhibitors). chicken DT40 Tdp1-/-;hTDP1 cells + 20 nM CPT, ATP luminescence, 48 h. Potency, µM (highest dose often 46.2 µM), for inactives: at the top dose activity change, negative = growth inhibition, hits mostly inhibitors. 420,000 tested, 12% active. AID 686979; also: potency is read from the fitted curve at half-maximal effect; nearly all actives have a fitted effect of over 55% in size
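Chicken DT40 Tdp1-/- cells stably complemented with human TDP1 were seeded at 400 cells/well in medium containing 20 nM camptothecin, exposed to pin-transferred compounds, and grown at 37 °C for at least 48 hr. Viability was read as ATP luminescence.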
TDP1 cell noCPT – qHTS for Inhibitors of human tyrosyl-DNA phosphodiesterase 1 (TDP1): qHTS in cells in absence of CPT | DT40 Tdp1-/- hTDP1 cells, no CPT, ATP luminescence, 48 h | 420,000 tested, 15% active | AID 686978, 2013 | Potency, µM (series often up to 46.2 µM), for inactives: top-dose activity change, negative = growth inhibition, usual class: inhibitors; also: potency is read from the fitted curve at half-maximal effect; nearly all actives have a fitted effect of over 55% in size
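Readout: luminescence from CellTiter-Glo after 30 min in the dark at RT. Cells: DT40 Tdp1-/- with stable hTDP1, 400/well. Exposure: compounds alone, ≥48 hr, 37 °C.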
* marks the source's active call; other numbers are inactive results; ? = inconclusive; / = no result shown. Unless noted, calls follow the shape of the dose curve; as a rule, active = well fitted curve in the direction sought with a large enough effect; inconclusive = small, poorly fitted or top-dose-only effect, or another doubt; inactive = no such curve, though single readings can be large; an effect the other way counts as inactive or inconclusive. Unless noted, % is scaled to controls: 0 for no effect and ±100 for the full control effect.

SMILES | HT1080 IDH1KD tx | HT1080NT lethal | IL-1B inflam inh | TDP1 cell CPT | TDP1 cell noCPT
C=CCOC(=O)C1=C(C)NC(=S)NC1/C=C/c1ccccc1 (stereo unspecified) | ? | 13µM* | -3 | ? | ?
CCOC(=O)c1cc(C)n(CC2CCC(C(=O)Nc3cc(OC)cc(OC)c3)CC2)c1C (stereo unspecified) | / | / | / | ? | 23µM*
COCCN(CC(=O)Nc1cccc(C)c1C)C(=O)/C=C/c1ccc2c(c1)OCCO2 | 8% | 1% | -10 | -18% | 0%
COc1cc(OC)cc(-c2cc3nc(C)c(CCC(=O)Nc4nc(C)cs4)c(C)n3n2)c1 | 2% | 0% | -13 | 18µM* | 10µM*
COc1cc(/C=N/NC(=O)CN(Cc2ccco2)S(=O)(=O)c2ccccc2)ccc1O | 0% | 1% | 0 | 3% | -1%
COC(=O)c1ccc(NC(=O)c2cc[n+](Cc3ccccc3)cc2)cc1 | 0% | -3% | 17 | -4% | 2%
CCOc1ccc(CNCCN2CCCC2)cc1 | -3% | -21% | -15 | ? | 21µM*
COCCn1nnnc1C(c1ccccc1)N1CCN(c2ccccc2)CC1 (stereo unspecified) | 0% | 0% | ? | -2% | -5%
Cn1nc(C(F)(F)F)c(CNC(=O)C(C)(C)CCl)c1N1CCOCC1 | 5% | 7% | 2 | -4% | 3%
CCCOc1cccc(C2c3c(oc4ccccc4c3=O)C(=O)N2c2nncs2)c1 (stereo unspecified) | / | / | / | 15µM* | ?
CCc1ccccc1S(=O)(=O)Cc1ccc(C(=O)NC2CCCC2)o1 | 10% | -1% | -26 | -21% | 8%
CC1=C(C(=O)N(C(C)C)C(C)C)CC(CC(=O)NC2CC2)C(=O)N1Cc1ccc(F)cc1 (stereo unspecified) | ? | 13% | 19 | -25% | -4%
CCOc1ccc(N(CC(=O)Nc2cccc(F)c2)S(=O)(=O)c2c(C)noc2C)cc1 | ? | ? | -1 | ? | 21µM*
CCCCC1=CC2=C(c3ccco3)C(=O)C(C)(OC(=O)c3ccc(OC)cc3)C(=O)C2=CN1Cc1ccc2c(c1)OCO2 (stereo unspecified) | -5% | 2% | ? | 9.2µM* | 13µM*
COCc1cc(C)n(CC(=O)OC)c(=O)c1C#N | 17% | 27% | 31 | 3% | 6%
COc1ccccc1N1CCN(CC(O)COc2ccc(C)cc2C)CC1 (stereo unspecified) | -27% | -9% | -65* | ? | ?
CCCCNC(=O)CN1C(=O)CSc2ccc(S(=O)(=O)N3CCC(C)CC3)cc21 | / | / | / | ? | -18%
Cn1cncc1C#Cc1c(C=O)n(C)c2ccccc12 | -24% | ? | 30 | ? | -13%
CCOC(=O)c1[nH]c(C)c(C(=O)NCc2ccc(OC)cc2)c1C | -7% | 0% | -4 | 10% | -2%
CC(=O)N1CCN(Cc2nc3cc([N+](=O)[O-])ccc3n2C)CC1 | 3% | 1% | 7 | 6.5µM* | ?
COC(=O)c1ccc(NC(=O)CCc2c(C)nn(-c3ccc(N4CCCCC4)nn3)c2C)cc1 | / | / | / | 23µM* | ?
Cc1oc(C(=O)Nc2ccc(O)cc2)cc1COc1ccccc1 | ? | -13% | -6 | ? | 16µM*
COc1ccc(NC(=O)CSc2nc(C(C)C)nc3c2c(=O)n(C)c(=O)n3C)c(OC)c1 | 25% | 13% | 20 | -16% | -11%
CC1CC(C)CN(C(=O)c2cccc(S(=O)(=O)N(C)c3ccccc3)c2)C1 (stereo unspecified) | -9% | ? | 3 | 8.2µM* | 5.8µM*
CCc1sc(C(=O)Nc2ccc(NC(C)=O)cc2)cc1C | ? | 17% | ? | 0% | -19%
SMILES | HT1080 IDH1KD tx | HT1080NT lethal | IL-1B inflam inh | TDP1 cell CPT | TDP1 cell noCPT
CC1CCCN(c2ccc(C(=O)OCC(=O)N3c4ccccc4Sc4ccccc43)cc2[N+](=O)[O-])C1 (stereo unspecified) | 6% | 11% | -11 | 18µM* | 23µM*
CCCCN(CCCC)C(=O)CN(C)S(=O)(=O)c1ccc2c(c1)c(=O)n(C)c(=O)n2C | / | / | / | 23µM* | ?
Cc1ccc(CN2C(=O)CCC2(C)c2nnnn2-c2c(C)cccc2C)cc1 (stereo unspecified) | -16% | 6% | 15 | 18µM* | 16µM*
CCOC(=O)c1csc(NC(=O)c2cccs2)n1 | 4% | -4% | -19 | 3% | -19%
Oc1ccccc1-c1nc(NCc2ccccc2)c2ccccc2n1 | -8% | ? | -10 | 7% | ?
CC1=CC(C)(C)Nc2ccc(OC(=O)CN3C(=O)CCC3=O)cc21 | 2.5µM* | ? | -101* | 2.9µM* | 2.8µM*
CC1(C(=O)Nc2ccc3c(c2)OCO3)Cc2c(-c3ccccc3)ccnc2O1 (stereo unspecified) | ? | -25% | 28 | ? | ?
COc1ccc2nc(NC(=O)CSCC(=O)Nc3cc(C)on3)sc2c1 | -11% | -3% | 25 | 6% | -20%
O=C(Nc1nc(-c2ccc(Br)cc2)ns1)c1ccc(F)cc1 | / | / | / | ? | 18µM*
